Reference: the supplement of paper PMC6555819

Each sequence was assayed on PXR:RXRa (NR concentration 270 nM, RXRa partner concentration 90 nM) (assay: PBM binding z-score (relative to random genomic background probes); higher = stronger binding; sequences stand for … in GC…GCGATTGACAGCGTAGAATGAAGG).
Outline: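 Each nuclear receptor dimer, without ligand, was incubated for 1 h on custom Agilent 4×180K protein-binding microarrays. Binding was detected with antibodies against each partner (one per run), and scanned fluorescence was regression-normalized. The binding z-scores are referenced to random human genomic background probes.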

Q: Which PBM binding z-score does the source give for CGATCTAGGTCACCAGGACAGTGAAGAGGTTGGA here?
A: 1.46

Q: CGAACTAGATCACCAGGACAGTGAAGAGGTTGGA was tested. Which PBM binding z-score did it give?
A: -0.455

Q: CGAACTAGGTCACCTGGACAGTGAAGAGGTTGGA was tested. Which PBM binding z-score did it give?
A: 1.46

Q: For ATATGTAGGTTAGGGTCTTTCAGAAAGTAGGGAA, which PBM binding z-score is on record?
A: 0.93

Q: Which PBM binding z-score does the source give for CGAACTAGGTCAAAGGACAGTGGAAGGCGACGTA here?
A: 0.947

Q: CGAACTAGGTCACCAGGACAGTGCAGAGGTTGGA was tested. Which PBM binding z-score did it give?
A: 1.73

Q: With CGAACTAGGTCAAAGGACAGTGATAGGCGACGTA as the sequence, how does the PBM binding z-score read?
A: 1.14

Q: ATATGTAGGTTAGTGTCATTCAGAAAGTAGGGAA was tested. Which PBM binding z-score did it give?
A: 1.09

Q: Which PBM binding z-score does the source give for CGTACTAGGTCACCAGGACAGTGAAGAGGTTGGA here?
A: 1.53

Q: How did the PBM binding z-score turn out when ATATGTAGGTTAGGCTCATTCAGAAAGTAGGGAA was run?
A: -0.124

Q: Which PBM binding z-score does the source give for ATATGCAGGTTAGGGTCATTCAGAAAGTAGGGAA here?
A: 4.28

Q: CGAACTAGGTCACCAGGAGAGTGAAGAGGTTGGA was tested. Which PBM binding z-score did it give?
A: 1.22

Q: With CGAACTAGGTCAAATGACAGTGAAAGGCGACGTA as the sequence, how does the PBM binding z-score read?
A: 1.34

Q: CGAACTAGGTCAAAGGACAGTGACAGGCGACGTA was tested. Which PBM binding z-score did it give?
A: 1.3

Q: ATAAGTAGGTTAGGGTCATTCAGAAAGTAGGGAA was tested. Which PBM binding z-score did it give?
A: 4.78

Q: Which PBM binding z-score does the source give for CGAACTAGGTCACCAGGACAGTAAAGAGGTTGGA here?
A: 1.66

Q: With ATATGTAGGTGAGGGTCATTCAGAAAGTAGGGAA as the sequence, how does the PBM binding z-score read?
A: 3.02

Q: CGAACTAGGTCAGCAGGACAGTGAAGAGGTTGGA was tested. Which PBM binding z-score did it give?
A: 0.361

Q: For CGAACTAGGTCAAAGGACAATGAAAGGCGACGTA, which PBM binding z-score is on record?
A: 1.5

Q: How did the PBM binding z-score turn out when CGATCTAGGTCAAAGGACAGTGAAAGGCGACGTA was run?
A: 0.913

Q: With ATATGTAGGTTAGAGTCATTCAGAAAGTAGGGAA as the sequence, how does the PBM binding z-score read?
A: 0.349

Q: For CGAACTAGGTCACCAGGACAGTGAAGAGGTTGGA, which PBM binding z-score is on record?
A: 1.37

Q: With ATATGTAGGCTAGGGTCATTCAGAAAGTAGGGAA as the sequence, how does the PBM binding z-score read?
A: 3.55

Q: With CGAACTTGGTCACCAGGACAGTGAAGAGGTTGGA as the sequence, how does the PBM binding z-score read?
A: -0.0595

Q: With ATATGTAGGTTAGGGGCATTCAGAAAGTAGGGAA as the sequence, how does the PBM binding z-score read?
A: 1.43

Q: With ATATGTAGGTTAGGGTCATTAAGAAAGTAGGGAA as the sequence, how does the PBM binding z-score read?
A: 3.9

Q: How did the PBM binding z-score turn out when ATATGTAGGTTTGGGTCATTCAGAAAGTAGGGAA was run?
A: 2.17

Q: Which PBM binding z-score does the source give for ATATGTAAGTTAGGGTCATTCAGAAAGTAGGGAA here?
A: 4.63

Q: ATATGAAGGTTAGGGTCATTCAGAAAGTAGGGAA was tested. Which PBM binding z-score did it give?
A: 4.59

Q: CGAACTAGGTCAATGGACAGTGAAAGGCGACGTA was tested. Which PBM binding z-score did it give?
A: 0.477

Q: Which PBM binding z-score does the source give for CGAACTAGGTAACCAGGACAGTGAAGAGGTTGGA here?
A: -0.312

Q: For ATATGGAGGTTAGGGTCATTCAGAAAGTAGGGAA, which PBM binding z-score is on record?
A: 4.32

Q: CGAACTAGGTCACCAGGGCAGTGAAGAGGTTGGA was tested. Which PBM binding z-score did it give?
A: 1.7

Q: Which PBM binding z-score does the source give for CGAACTAGGTCACCAGGACATTGAAGAGGTTGGA here?
A: 1.66

Q: CGAACTAGGTCAAAGGACAGCGAAAGGCGACGTA was tested. Which PBM binding z-score did it give?
A: 1.22

Q: For CGAACTAGGCCACCAGGACAGTGAAGAGGTTGGA, which PBM binding z-score is on record?
A: -0.874

Q: How did the PBM binding z-score turn out when CGAACTAGGGCACCAGGACAGTGAAGAGGTTGGA was run?
A: -0.709

Q: How did the PBM binding z-score turn out when CCAACTAGGTCACCAGGACAGTGAAGAGGTTGGA was run?
A: 1.52

Q: With CGAACTAGGTCAAAGTACAGTGAAAGGCGACGTA as the sequence, how does the PBM binding z-score read?
A: 1.58
